# According to the supplement of paper PMC12340641:
# Where a name gives a salt, the structure may show the parent alone. ± gives the standard deviation of the averaged measurements.
# Experiments:
# [1] = biological target: IKZF1 (dCK*-IKZF1 fusion in HEK293FT) (UniProt Q13422); assay: inhibition of IKZF1 HTRF signal (DMSO = 0%, pomalidomide 10 uM = 100%); higher = lower IKZF1 protein level; conditions: compound concentration: 5 uM, overnight (~20 h)
# Summary of the method: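 After overnight treatment at 37 °C with 5 μM compound in single wells, HEK293FT cells (2000/well, 384-well) stably expressing an IKZF1 fusion were lysed for 30 min at room temperature. A commercial HTRF total-IKZF1 antibody kit was incubated with the lysate overnight, and the time-resolved FRET ratio at 665/620 nm was corrected for background. Data are given as percent inhibition of IKZF1 signal relative, on each plate, to vehicle and a reference degrader, set at 0% and 100% respectively.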
# HEK293FT dCK*-only = assay: relative growth in counter assay (no AraC = 100%, AraC + DMSO = 0%); higher = more growth rescue independent of IKZF1; conditions: compound concentration: 5 uM; AraC concentration: 0.3 uM; overnight pretreatment + 4 days AraC
# Summary of the method: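 Counter assay in HEK293FT cells expressing dCK* alone (300/well, 384-well). Cells received 5 μM compound 2 h after seeding, then after overnight at 37 °C a nucleoside suicide substrate at 0.3 μM plus medium for 4 days. On day 5, Hoechst 33342-stained nuclei were counted by imaging. Relative growth was normalised per plate to wells without suicide substrate (100%) and substrate plus vehicle (0%).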
# HEK293FT dCK*-IKZF1 = assay: relative growth recovery (pomalidomide 10 uM = 100%, DMSO = 0%); higher = more growth rescue (IKZF1 fusion degradation); conditions: compound concentration: 5 uM; AraC concentration: 0.3 uM; overnight pretreatment + 4 days AraC
# Summary of the method: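 Means of duplicates from different days are given for growth recovery, normalised per plate against a reference degrader and vehicle. The reference degrader set the 100% level and vehicle the 0% level. HEK293FT cells stably expressing a deoxycytidine kinase–IKZF1 fusion (300/well, 384-well) received 5 μM compound 2 h after seeding and, after overnight at 37 °C, 0.3 μM of a nucleoside suicide substrate plus medium for 4 days. Nuclei stained with Hoechst 33342 were then counted by whole-well imaging on day 5.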
# IKZF1 (dCK*-IKZF1 fusion in HEK293FT), sequence (Q13422 whole entry, looked up, the tested form may be a part): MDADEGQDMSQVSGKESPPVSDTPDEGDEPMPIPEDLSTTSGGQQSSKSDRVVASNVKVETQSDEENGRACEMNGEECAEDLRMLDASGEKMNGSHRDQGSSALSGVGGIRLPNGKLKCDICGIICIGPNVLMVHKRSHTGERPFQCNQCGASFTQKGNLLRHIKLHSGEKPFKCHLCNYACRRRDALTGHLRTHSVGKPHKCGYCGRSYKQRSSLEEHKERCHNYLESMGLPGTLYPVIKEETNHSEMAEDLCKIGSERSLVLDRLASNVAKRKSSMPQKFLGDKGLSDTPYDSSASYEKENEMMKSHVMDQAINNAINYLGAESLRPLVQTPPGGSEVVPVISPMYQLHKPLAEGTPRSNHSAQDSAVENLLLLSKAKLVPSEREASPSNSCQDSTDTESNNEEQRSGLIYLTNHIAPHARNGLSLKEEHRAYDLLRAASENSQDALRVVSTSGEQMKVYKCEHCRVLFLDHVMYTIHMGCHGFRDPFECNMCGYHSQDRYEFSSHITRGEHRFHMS
Structure (SMILES),inhibition of IKZF1 HTRF signal [1] [%],relative growth in counter assay (HEK293FT dCK*-only) [%],relative growth recovery (HEK293FT dCK*-IKZF1) [%]
CN1CCN(Cc2ccc(-c3cnc4[nH]cc(-c5ccc6[nH]ccc6c5)c4c3)cc2)CC1,-32.6,-34.1,-11.6
CCc1ccc(OCc2ccccc2C(=O)Nc2ccc3nc(C)cc(N)c3c2)cc1,41.1,-34.6,-14.6
CC1(C)Oc2ccc(C#N)cc2[C@@H](N2CCCC2=O)[C@@H]1O.CC1(C)Oc2ccc(C#N)cc2[C@H](N2CCCC2=O)[C@H]1O [levcromakalim],-32.9,4.22,-0.84
CCCCc1ccc2[nH]c(NC(=O)OC)nc2c1 [parbendazole],-10.3,-34.4,-11.7
Cc1c(S(=O)(=O)O)oc2c1C(=O)C(=O)c1c-2ccc2c1CCCC2(C)C [sodium-tanshinone-ii-a-sulfonate],20.9,4.38,-1.25
CC(=O)N(O)[C@@H]1c2cc(C#N)ccc2OC(C)(C)[C@H]1O,13.4,-4.7,-2.73
COC(=O)Nc1nc2ccc(C(=O)c3ccccc3)cc2[nH]1,-12.9,-32.6,-10.6
COc1cc(/C=C2\CCC/C(=C\c3ccc(O)c(OC)c3)C2=O)ccc1O [cyclovalone],-30.9,-31.6,2.27
CCc1c2c(nc3ccc(OC(=O)N4CCC(N5CCCCC5)CC4)cc13)-c1cc3c(c(=O)n1C2)COC(=O)[C@]3(O)CC [irinotecan],41.6,-35.4,-13.9
C[n+]1c2cc(N)ccc2cc2ccc(N)cc21,69.3,-34.9,-15
CN(C)CCCN1c2ccccc2Sc2ccc(Cl)cc21,-47.9,-0.83,-1.89
CCNC(=O)Nc1ccc(-c2nc3c(c(N4CCOC[C@@H]4C)n2)CCN(C2COC2)C3)cc1,68.5,-31.5,-12.3
COc1ccc(CN2CCN(C(c3ccc(F)cc3)c3ccc(F)cc3)CC2)c(OC)c1OC,-50.6,1.19,0.625
COc1cccc2c(O)c3c(O)c4c(c(O)c3c(O)c12)=C(O[C@H]1C[C@H](N)[C@@H](O)[C@H](C)O1)C[C@](O)(C(=O)CO)C=4 [Epirubicin HCl],24,-34.6,-13.6
O=C1CCC(N2C(=O)c3ccccc3C2=O)C(=O)N1 (configuration not stated) [thalidomide],-17.1,0.97,1.01
Nc1nc(=O)n([C@H]2C[C@H](O)[C@@H](CO)O2)cc1F [5-Fluoro-2'-deoxycytidine],-4.07,-26.3,-8.98
N=c1ccn2c(n1)O[C@H]1[C@H](O)[C@@H](CO)O[C@H]12 [Cyclocytidine HCl],-19.3,-34,-12.9
O=C2[C@]([C@]3=CC(Cl)=CC=C3OC)(F)C1=CC=C(C(F)(F)F)C=C1N2 [flindokalner],-26.1,-5.3,-1.65
O=c1[nH]nc(Sc2ncc([N+](=O)[O-])s2)n1-c1ccc2c(c1)OCCO2,-27.9,-34.9,-12.8
CCCCC1OC(=O)c2ccccc21 (configuration not stated) [Butylphthalide],-30.6,1.67,1.08
COc1ccc(-c2ccc3c(N4CCOCC4)nc(N4C[C@@H](C)O[C@@H](C)C4)nc3n2)cc1CO,14.5,-14,-6.47
CC(C)(C)c1cc(O)c(C(C)(C)C)cc1O,-31.7,-0.82,-0.575

Structure (SMILES),inhibition of IKZF1 HTRF signal [1] [%],relative growth in counter assay (HEK293FT dCK*-only) [%],relative growth recovery (HEK293FT dCK*-IKZF1) [%]
NS(=O)(=O)c1cc2c(cc1Cl)NC(C(Cl)Cl)NS2(=O)=O (configuration not stated),19.3,-3.14,-3.58
CC(CNC1CCCCC1)OC(=O)c1ccccc1 (configuration not stated) [hexylcaine],-36.3,0.35,-0.215
CN(CC3)C[C@@H](O)[C@H]3[C@]1=C(OC(C4=CC=CC=C4Cl)=CC2=O)C2=C(O)C=C1O [alvocidib],-30.5,-35.2,-12.5
COC(=O)Nc1nc2cc(C(=O)c3ccccc3)ccc2[nH]1 [Mebendazole],9.13,-30.6,-10.7
O=C(Nc1cnc(Cl)nc1)c1ccc(F)c(F)c1,-25.3,1.83,4.13
CO[C@H]1CC[C@H](N2C(=O)CNc3ncc(-c4ccc(C(C)(C)O)nc4)nc32)CC1,-19.1,-9.67,-7.24
O=C1C=Cc2cc(Br)ccc2C1=O [bonaphthone],23,1.29,-2.85
CO/N=C1\C[C@]2(C[C@@H]3C[C@@H](C/C=C(\C)C[C@@H](C)/C=C/C=C4\CO[C@@H]5[C@H](O)C(C)=C[C@@H](C(=O)O3)[C@]45O)O2)O[C@H](/C(C)=C/C(C)C)[C@H]1C,-19.4,-0.37,-1.09
O=C(Nc1ccc2[nH]ccc2c1)c1ccccc1,-24.8,-3.62,-0.01
CCCOc1ccc2nc(NC(=O)OC)[nH]c2c1,-18.4,-15.2,-2.92
O=c1c(-c2ccccc2)c1-c1ccccc1 [diphencyprone],-25.4,-31.8,-11.2
O=C(NC(NC(=S)Nc1ccc(F)c([N+](=O)[O-])c1)C(Cl)(Cl)Cl)C(c1ccccc1)c1ccccc1 (configuration not stated),-19.4,-20.4,-10.6
COc1cccc2c1C(=O)c1c(O)c3c(c(O)c1C2=O)C[C@@](O)(/C(CO)=N/NC(=O)CCCCCN1C(=O)C=CC1=O)C[C@@H]3O[C@H]1C[C@H](N)[C@H](O)[C@H](C)O1 [Aldoxorubicin],-9,-35.5,-14
COc1c(C/C=C(\C)CCC(=O)O)c(O)c2c(O)occ2c1C [Mycophenolic Acid],14.9,-30.9,-9.99
O=C(O)C(O)Cc1ccc(O)c(O)c1 (configuration not stated) [Sodium Danshensu],-50.2,0.01,-0.76
O=C(NCc1ccc(OC(F)(F)F)cc1)C1c2ccccc2C(=O)N1C1CCOCC1 (configuration not stated),-25.8,-2.6,-1.02
CN(C)CC/C=C1\c2ccccc2CSc2ccccc21 [dosulepin],-26.3,-9.29,-1.36
Oc1ccc(Cl)c2cccnc12,-32.6,-6.2,-1.79
Cc1ccc(S(=O)(=O)N/N=C/c2cc(Br)ccc2O)cc1,26 ± 7.3,-14 ± 4.4,2.03 ± 2.8
COC1=C2C[C@@H](C)C[C@H](OC)[C@H](O)[C@@H](C)/C=C(\C)[C@H](OC(N)=O)[C@@H](OC)/C=C\C=C(/C)C(=O)NC(=CC1=O)C2=O [Geldanamycin],57.7,-32.6,-11.4
COC(=O)Nc1nc2cc(SC(C)C)ccc2[nH]1 [methiazole],36.1,-32.7,-10.8
O=C(NCC1CCCCN1)c1cc(OCC(F)(F)F)ccc1OCC(F)(F)F (configuration not stated) [flecainide],-38,-3.96,0.135

Structure (SMILES),inhibition of IKZF1 HTRF signal [1] [%],relative growth in counter assay (HEK293FT dCK*-only) [%],relative growth recovery (HEK293FT dCK*-IKZF1) [%]
O=C1C=CC(=O)C2=C1C1c3ccccc3C2c2ccccc21,-32.2,-0.91,-0.735
CN1CCCC1CCOC(C)(c1ccccc1)c1ccc(Cl)cc1 (configuration not stated) [Clemastine fumarate],11,6.63,5.08
COC(=O)Nc1nc2ccc(S(=O)c3ccccc3)cc2[nH]1 (configuration not stated),5.34,-12.6,-3.6
CCN(CC)CCCC(C)Nc1nc(C)cc(Nc2ccc3nc(C)cc(N)c3c2)n1 (configuration not stated),-45.1,-7.4,0.345
CC[C@]1(O)C[C@H]2CN(CCc3c([nH]c4ccccc34)[C@@](C(=O)OC)(c3cc4c(cc3OC)N(C)[C@H]3[C@@](O)(C(N)=O)[C@H](O)[C@]5(CC)C=CCN6CC[C@]43[C@@H]65)C2)C1 [Vindesine Sulfate],-14,-34.3,-11.6
NC(=O)N/N=C/c1ccc([N+](=O)[O-])o1,-34.9,-3.72,-4.82
CC(C)(C)c1ccc(/C=C/C(=O)Nc2ccc3c(c2)OCCO3)cc1,-32,-1.73,0.45
Cc1cc2nc3ccc(N(C)C)cc3[s+]c2cc1N,-22.7,-34.5,-13.5
Cc1nc(Nc2ncc(C(=O)Nc3c(C)cccc3Cl)s2)cc(N2CCN(CCO)CC2)n1 [Dasatinib],-54.9,-29,-7.9
Clc1ccccc1C(c1ccccc1)(c1ccccc1)n1ccnc1,-36.9,5.96,2.19
O=C(O)c1cc(N=Nc2ccc(O)c(C(=O)O)c2)ccc1O [Olsalazine Na],-197,1.54,-1.08
O=C(Nc1ccc(F)cc1)N1CCc2ccccc2C1c1ccc(C(F)(F)F)cc1 (configuration not stated),-25.5,4.9,-0.27
COc1ccc2cc1Oc1ccc(cc1)C[C@H]1c3cc(c(OC)cc3CCN1C)Oc1c(OC)c(OC)cc3c1[C@H](C2)N(C)CC3 [Tetrandrine (Fanchinine)],8.84,-14.3,-3.42
O=C1NC(=O)/C(=C/c2ccc(-c3ccc(F)cc3O)o2)S1,-15.8,-7.95,-0.795
O=c1oc2c(O)c(O)cc3c(=O)oc4c(O)c(O)cc1c4c23,5.6,-6.38,-3
CCCCCCCCCCC(CO)CCCCCCCC (configuration not stated) [2-Octyldodecan-1-ol],-45,-4.55,-2.31
OCCN1CCN(CCCN2c3ccccc3Sc3ccc(Cl)cc32)CC1 [Perphenazine],0.695 ± 0.86,7.41 ± 5.6,2.98 ± 1
C=CC[C@@H]1/C=C(\C)C[C@H](C)C[C@H](OC)[C@H]2O[C@@](O)(C(=O)C(=O)N3CCCC[C@H]3C(=O)O[C@H](/C(C)=C/[C@@H]3CC[C@@H](O)[C@H](OC)C3)[C@H](C)[C@@H](O)CC1=O)[C@H](C)C[C@@H]2OC [Tacrolimus],-32.9,18.6,12.2
Nc1ccc2ncnc(NCCc3ccc(Oc4ccccc4)cc3)c2c1,20.9,-8.23,-2.79
CC(=O)[C@@]1(O)C=C(O[C@H]2C[C@H](N)[C@H](O)[C@H](C)O2)c2c(c(O)c3c(O)c4ccccc4c(O)c3c2O)C1 [Idarubicin HCl],87.1,-34.3,-13
